# Data taken from the supplement of paper PMC6555819.
# How the values were obtained:
# Test in all cases: PBM binding z-score (relative to random genomic background probes); higher = stronger binding; sequences stand for … in GC…GCGATTGACAGCGTAGAATGAAGG
# [1] = test system: PPARg:RXRa DBDmut IVT, anti-RXR (DBD mutation: RXRa K156A/R161A, NR concentration 270 nM, RXRa partner concentration 90 nM)
# Procedure, shortened: (§1)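 Random background probes are the reference for binding z-scores. These scores derive from regression-normalized fluorescence on custom Agilent 4×180K protein-binding microarrays incubated 1 h with ligand-free nuclear receptor dimers. Binding was detected with antibodies against each partner (one per run).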
# [2] = test system: PPARg:RXRa IVT, anti-PPARg (NR concentration 270 nM, RXRa partner concentration 90 nM)
# Procedure, shortened: as §1
# [3] = test system: PPARg DBDmut:RXRa IVT, anti-PPARg (DBD mutation: PPARg1 K132A/R137A, NR concentration 270 nM, RXRa partner concentration 90 nM)
# Procedure, shortened: as §1
# [4] = test system: PPARg DBDmut IVT, anti-PPARg (DBD mutation: PPARg1 K132A/R137A, NR concentration 270 nM)
# Procedure, shortened: as §1
# [5] = test system: PPARg homodimer (NR concentration 180 nM)
# Procedure, shortened: as §1
# [6] = test system: PXR:RXRa (NR concentration 270 nM, RXRa partner concentration 90 nM)
# Procedure, shortened: as §1
# [7] = test system: PXR homodimer (NR concentration 270 nM)
# Procedure, shortened: as §1
# [8] = test system: RARa:RXR (NR concentration 270 nM, RXRa partner concentration 90 nM)
# Procedure, shortened: as §1
# [9] = test system: RARa homodimer (NR concentration 270 nM)
# Procedure, shortened: as §1
# [10] = test system: RARb:RXRa (NR concentration 270 nM, RXRa partner concentration 90 nM)
# Procedure, shortened: as §1
# [11] = test system: RARb homodimer (NR concentration 270 nM)
# Procedure, shortened: as §1
# [12] = test system: RARg:RXRa (NR concentration 270 nM, RXRa partner concentration 90 nM)
# Procedure, shortened: as §1
# [13] = test system: RARg homodimer (NR concentration 270 nM)
# Procedure, shortened: as §1
# [14] = test system: RXRa DBDmut IVT, anti-RXR (DBD mutation: RXRa K156A/R161A, NR concentration 90 nM)
# Procedure, shortened: as §1
# [15] = test system: RXRa homodimer (NR concentration 180 nM)
# Procedure, shortened: as §1
# [16] = test system: THRa:RXRa (NR concentration 90 nM, RXRa partner concentration 90 nM)
# Procedure, shortened: as §1
# [17] = test system: THRa homodimer (NR concentration 90 nM)
# Procedure, shortened: as §1
# [18] = test system: VDR homodimer (NR concentration 270 nM)
# Procedure, shortened: as §1
Sequence,PBM binding z-score [1],PBM binding z-score [2],PBM binding z-score [3],PBM binding z-score [4],PBM binding z-score [5],PBM binding z-score [6],PBM binding z-score [7],PBM binding z-score [8],PBM binding z-score [9],PBM binding z-score [10],PBM binding z-score [11],PBM binding z-score [12],PBM binding z-score [13],PBM binding z-score [14],PBM binding z-score [15],PBM binding z-score [16],PBM binding z-score [17],PBM binding z-score [18]
CGAACTAGGTCATCCAGGATAGTGAATACATTGA,7.97,8.31,1.76,1.58,1.43,1.54,0.608,2.18,1.13,3.78,3.03,3.82,4.37,2.18,2.75,3.26,1.49,0.935
ATCTCTAGGTAAAGATAGTTCAGTTAATGCAAAT,2.3,1.96,0.842,0.769,1.02,1.26,0.841,0.925,1.28,0.672,1.19,0.937,0.915,0.536,0.419,1.27,0.471,0.927
ACCATTAGTTGACTTAGGGCAACCGATACGACGC,0.771,0.653,0.856,-0.189,0.706,0.147,0.618,0.916,0.526,0.973,1.34,0.733,0.851,0.744,0.478,1.61,0.915,0.163
GATACAGGCTCAAGGCCAGAGTACGCGTATTGAT,-0.731,-0.511,-0.646,-1.16,-1.02,-0.534,0.0448,-0.806,-0.764,-0.0838,-0.491,-0.284,0.128,-0.619,-0.27,-0.479,-0.602,-0.14
CAAACTAGGTCAAGTGGTCAAAGTCCGCTTCCCG,8.23,8.54,2.88,1.21,2.1,2.11,0.168,3,0.47,4.38,4.26,4.95,5.48,1.85,3.76,3.16,1.43,1.08
TCTTGTATATCAATAGAGGTTAAGAAAGTGCGCT,1.98,1.05,0.574,1.14,0.383,3,0.496,1.54,0.672,0.997,1.38,0.864,0.687,1.05,1.58,1.72,-0.0174,0.47
CCGACTGGCGCAAGGTTACCATAACGCACAGCCA,0.00884,-0.432,-1.08,-0.725,0.0939,0.262,-0.271,0.604,-0.0192,0.871,0.818,0.543,0.602,0.0804,0.892,1.23,0.443,-0.0582
CCTCCAAGGTCAAGGTCAGTGAAAGAGACTCGAA,2.84,4.47,0.309,-0.405,3.87,4.83,1.54,5.14,2.11,5.8,5.05,6.52,7.43,3.49,6.09,4.18,3.64,2.98
GCTCGGAGGACAAGGTCCGAGCTTTGTCCGTAGA,-0.364,-0.655,-1.03,-1.31,-1.07,-0.519,-1.19,-0.414,-1.77,0.839,0.2,-0.185,0.242,-0.26,-0.792,0.554,-0.414,-0.775
TCTATTAGTGGATTAGGGCAACCGAAACAGCGGA,2.45,2.24,0.96,1.11,1.27,0.235,0.482,0.458,1.39,0.682,0.492,0.384,0.643,1.06,0.49,0.449,0.4,0.393
TGTCAAAGTTGAAAGGTAACGTAAGTATCCACAC,-0.206,3.18,0.664,0.491,0.376,1.38,0.066,2.56,0.0354,2.15,1.36,2.23,1.4,-0.369,2.69,1.77,-0.382,-0.281
AATAAAGGGTCACTAGGCCAGAGTAGGTACGAAT,4.52,6.06,1.89,1.25,2.96,3.13,0.43,4.07,1.9,5.16,4.18,5.83,6.43,2.48,5.89,2.82,0.263,2.36
CTCGAAAGGTCGTGCTCTGGTGAGTATACCAAAC,1.12,1.7,0.0542,0.48,1.41,2.92,-0.238,3.6,0.169,3.86,2.73,4.35,3.14,2.01,4.69,2.61,0.441,0.997
CGTCCTAGGTCAGCAGGTCAGTGAAAGCGACGTG,3.21,3.44,-0.463,-0.745,1.79,1.75,-0.5,2.64,-0.501,4.39,4.37,4.95,5.41,0.595,3.21,2.88,1.1,0.285
AGTGAAAGTTCACTAGGTAACGTAAGATTCAGCT,2.6,4.86,1.41,0.57,2.04,3.61,2,3.07,0.607,4.44,3.4,4.46,5.32,3.84,3.77,1.96,-0.00547,3.15
TCTGCTAGGTCAACGATGGTCAGCAAATCTGCTA,3.85,4.18,0.827,0.166,0.381,1.47,-0.599,2.12,-0.686,4.26,3.35,3.94,5.26,0.984,2.45,3.17,0.756,-0.402

Sequence,PBM binding z-score [1],PBM binding z-score [2],PBM binding z-score [3],PBM binding z-score [4],PBM binding z-score [5],PBM binding z-score [6],PBM binding z-score [7],PBM binding z-score [8],PBM binding z-score [9],PBM binding z-score [10],PBM binding z-score [11],PBM binding z-score [12],PBM binding z-score [13],PBM binding z-score [14],PBM binding z-score [15],PBM binding z-score [16],PBM binding z-score [17],PBM binding z-score [18]
CAAACTAGGTCACAGAGGTGAAAGTCCGTGCGTA,8.61,8.94,5.86,4.85,2.36,3.51,0.909,4.08,0.879,4.42,3.98,5.15,5.24,1.76,4.44,3.9,2.28,2.6
ATCTCTAGGTAACAAGTTCAGTGAAAGAGAGGAC,3.46,3.2,1.03,1.64,1.58,1.71,2.41,0.933,1.19,1.85,1.78,1.52,1.61,1.06,0.955,1.68,0.986,3.36
GCATATAGGTAACACAAGGTGAAAGTCCGATTGT,5.29,4.7,0.827,0.927,0.275,0.74,-0.11,1.25,0.102,0.856,1.15,0.82,0.784,0.286,0.938,4.19,0.843,0.00161
ATCTCTAGGTAAAGTTAAGTGAAAGATCGATAGA,2.61,1.99,0.949,2.08,0.251,-0.00139,0.451,0.249,0.961,0.312,-0.142,0.48,0.546,0.204,0.171,0.478,-0.14,0.368
AGAATGAGGTTATTAAGATCAGGCAATTGCGGTC,2.95,2.56,0.272,0.448,0.366,1.2,0.322,1.47,0.167,1.33,0.685,1.05,0.712,1.89,1.65,2.22,0.632,1.24
AGAACGAGGTTAAGATCAGGGAAACAGAATACAT,1.95,2.16,1.47,0.398,0.757,1.27,0.776,1.89,0.576,1.91,1.12,2.15,1.62,1.03,2.45,2.36,0.55,0.771
CGTCCAAGGTCAATACTAGGTCAGTGAAAGCATT,3.77,5,0.518,0.663,3.8,4.37,1.76,5.42,0.743,5.22,5.1,6.92,6.34,3.51,4.84,4.42,3,2.44
AGAACGAGGGCTCGCTGAGTTGATAGCAGAGTAG,-0.0756,-0.495,-1.3,-0.699,-0.792,-0.724,-0.639,-0.678,-1.21,-0.365,-1.22,-0.312,-0.258,-0.292,-0.132,-0.509,-0.958,-0.176
TCTCGGAGGACACGAAAGGACAGAGCTCGACATC,1.47,0.125,-0.295,-0.96,-0.288,-0.168,-0.334,0.0232,-0.282,2.03,1.82,1.33,2.48,0.518,0.152,2.23,0.669,-0.424
TAGCCTAGGTAAGATCGGGCCAGTATACGCTATA,-0.504,-0.0138,-2.06,-1.02,-0.948,-0.638,-0.73,-0.261,-1.46,-1.22,-0.638,-0.26,-0.321,-1.17,-0.364,1.37,-0.927,-0.857
AGTCAAAGTTCATCTAGGTAACGTGAGATATGCT,1.17,3.86,1.73,0.803,2.99,5.36,7.67,3.82,1.48,4.96,3.97,5.63,6.26,4.74,4.89,3.05,0.297,4.95
TTTAGCAGGCCAGAGGGTCACTCAAGAGGTACGG,-0.256,1.03,-0.784,-1.27,0.57,1.55,-0.341,2.18,-0.62,2.05,2.65,2.51,2.02,-0.755,2.32,1.6,-0.313,0.332
AGTCAAAGTTCACAAGGTAACGTAAGATTCAGCT,0.681,3.67,1.19,0.956,3.05,4.78,2.84,4.51,2.08,4.82,3.97,5.73,6.02,4.32,4.74,3.06,0.961,3.66
ACTAGCAGGACAAGTTTGGGTCACTCAAACAAAG,0.129,0.867,0.113,-0.22,0.596,0.911,-0.116,1.47,-0.279,1.7,2.28,1.51,1.55,0.164,0.931,2.62,1.42,0.216
ACTATTAGTTGACTTTGGGCAACCGATACGACGC,-0.00927,0.141,1.83,1.67,0.55,0.0456,0.199,0.481,0.975,0.454,0.274,0.43,0.635,0.79,0.476,0.55,0.0342,0.298
